# Test results as given in PMC7862700, “An all-to-all approach to the identification of sequence-specific readers for epigenetic DNA modifications on cytosine”.
# Key:
# Assay in all cases: DAPPL (digital affinity profiling via proximity ligation, sequencing); 10 mM Tris-HCl pH 7.5, 50 mM NaCl, 1 mM DTT, 4% glycerol, room temperature, 30 min; GST-TFs on glutathione beads, 16-mer random dsDNA library, 0.1% formaldehyde crosslink after washing; high values mean tight binding
# FLI1 = biological target: T1, FLI1 (Homo sapiens, UniProt Q01543 1-452); settings: protein: recombinant; tags: N-terminal GST; dsDNA, one strand shown
# T1 sequence: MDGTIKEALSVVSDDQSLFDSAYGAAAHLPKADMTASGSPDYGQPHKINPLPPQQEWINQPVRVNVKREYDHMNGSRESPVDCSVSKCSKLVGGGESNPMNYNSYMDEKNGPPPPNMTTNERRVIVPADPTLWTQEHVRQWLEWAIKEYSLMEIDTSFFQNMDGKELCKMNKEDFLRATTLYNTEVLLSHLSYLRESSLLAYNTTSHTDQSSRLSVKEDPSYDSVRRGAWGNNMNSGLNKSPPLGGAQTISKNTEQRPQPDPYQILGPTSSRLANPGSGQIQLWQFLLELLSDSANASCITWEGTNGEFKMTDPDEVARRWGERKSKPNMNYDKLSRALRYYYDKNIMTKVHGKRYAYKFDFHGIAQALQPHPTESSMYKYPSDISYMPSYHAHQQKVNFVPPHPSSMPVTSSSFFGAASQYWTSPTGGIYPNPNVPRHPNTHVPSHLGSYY
# In short: (§1)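 Binding signal is given per hexamer as its read frequency for a factor divided by its frequency in the tag-only sample. GST-fused human transcription factors were expressed in yeast, captured on glutathione beads, barcoded with DNA and pooled with that sample, then incubated with 200 nmole of a 16-mer random double-stranded DNA library in Tris/NaCl/DTT/glycerol buffer for 30 min at room temperature. The pools were then washed, crosslinked, proximity-ligated, amplified by PCR and sequenced on an Illumina NextSeq500.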
# ELK1 = biological target: T2, ELK1 (Homo sapiens, UniProt P19419 1-428); settings: protein: recombinant; tags: N-terminal GST; dsDNA, one strand shown
# T2 sequence: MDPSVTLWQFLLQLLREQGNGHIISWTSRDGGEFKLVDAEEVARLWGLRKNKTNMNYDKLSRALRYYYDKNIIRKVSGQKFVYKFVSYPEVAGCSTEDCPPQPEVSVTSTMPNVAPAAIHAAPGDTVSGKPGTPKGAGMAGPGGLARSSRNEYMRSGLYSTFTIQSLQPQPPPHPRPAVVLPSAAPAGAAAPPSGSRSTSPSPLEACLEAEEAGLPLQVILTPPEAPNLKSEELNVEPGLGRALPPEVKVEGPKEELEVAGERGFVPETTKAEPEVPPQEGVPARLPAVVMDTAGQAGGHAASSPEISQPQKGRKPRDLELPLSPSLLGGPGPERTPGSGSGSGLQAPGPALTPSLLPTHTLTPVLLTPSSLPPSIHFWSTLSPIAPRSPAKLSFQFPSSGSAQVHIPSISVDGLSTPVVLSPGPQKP
# In short: as §1
# GABPA = biological target: T3, GABPA (Homo sapiens, UniProt Q06546 1-454); settings: protein: recombinant; tags: N-terminal GST; dsDNA, one strand shown
# T3 sequence: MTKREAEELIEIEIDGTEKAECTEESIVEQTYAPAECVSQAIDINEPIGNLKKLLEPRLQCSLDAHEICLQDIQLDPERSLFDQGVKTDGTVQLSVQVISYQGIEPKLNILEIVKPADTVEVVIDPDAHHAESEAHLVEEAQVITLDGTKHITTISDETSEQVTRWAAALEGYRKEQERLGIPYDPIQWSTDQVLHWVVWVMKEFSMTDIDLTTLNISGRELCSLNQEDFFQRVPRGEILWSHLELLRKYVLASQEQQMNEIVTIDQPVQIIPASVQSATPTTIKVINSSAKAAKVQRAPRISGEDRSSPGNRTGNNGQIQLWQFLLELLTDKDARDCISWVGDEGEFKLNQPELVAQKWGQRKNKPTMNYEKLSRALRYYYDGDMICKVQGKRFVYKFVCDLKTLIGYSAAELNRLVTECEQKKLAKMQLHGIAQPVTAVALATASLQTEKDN
# In short: as §1
# ERG = biological target: T4, ERG (Homo sapiens, UniProt P11308 1-479); settings: protein: recombinant; tags: N-terminal GST; dsDNA, one strand shown
# T4 sequence: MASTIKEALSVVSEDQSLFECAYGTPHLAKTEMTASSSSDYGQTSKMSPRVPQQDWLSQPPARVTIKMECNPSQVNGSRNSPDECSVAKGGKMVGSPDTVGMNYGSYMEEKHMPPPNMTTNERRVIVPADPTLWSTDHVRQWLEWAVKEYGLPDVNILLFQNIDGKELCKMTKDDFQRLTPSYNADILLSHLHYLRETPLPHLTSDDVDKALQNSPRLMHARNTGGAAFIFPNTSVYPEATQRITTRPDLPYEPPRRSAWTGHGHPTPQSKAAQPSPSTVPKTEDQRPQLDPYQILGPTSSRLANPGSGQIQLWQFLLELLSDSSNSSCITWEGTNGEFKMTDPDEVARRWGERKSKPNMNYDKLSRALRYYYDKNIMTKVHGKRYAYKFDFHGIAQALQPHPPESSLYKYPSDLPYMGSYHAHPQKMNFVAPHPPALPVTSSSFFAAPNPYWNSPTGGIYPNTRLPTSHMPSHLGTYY
# In short: as §1
# ELF1 = ELF1 (Homo sapiens, UniProt P32519 1-619); settings: protein: recombinant; tags: N-terminal GST; dsDNA, one strand shown
# In short: as §1
# EHF = biological target: T5, EHF (Homo sapiens, UniProt Q9NZC4 1-300); settings: protein: recombinant; tags: N-terminal GST; dsDNA, one strand shown
# T5 sequence: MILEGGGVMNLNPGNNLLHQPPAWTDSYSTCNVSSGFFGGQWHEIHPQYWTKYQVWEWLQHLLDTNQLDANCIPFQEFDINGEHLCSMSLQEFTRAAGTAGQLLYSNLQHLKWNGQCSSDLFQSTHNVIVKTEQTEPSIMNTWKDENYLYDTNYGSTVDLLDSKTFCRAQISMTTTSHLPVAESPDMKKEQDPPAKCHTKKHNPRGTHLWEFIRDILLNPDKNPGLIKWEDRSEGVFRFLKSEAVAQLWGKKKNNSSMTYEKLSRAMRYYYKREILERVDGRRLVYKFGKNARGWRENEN
# In short: as §1
# SPI1 = SPI1 (Homo sapiens, UniProt P17947 1-270); settings: protein: recombinant; tags: N-terminal GST; dsDNA, one strand shown
# In short: as §1
# SPIB = SPIB (Homo sapiens, UniProt Q01892 1-262); settings: protein: recombinant; tags: N-terminal GST; dsDNA, one strand shown
# In short: as §1
# ELK3 = biological target: T6, ELK3 (Homo sapiens, UniProt P41970 1-407); settings: protein: recombinant; tags: N-terminal GST; dsDNA, one strand shown
# T6 sequence: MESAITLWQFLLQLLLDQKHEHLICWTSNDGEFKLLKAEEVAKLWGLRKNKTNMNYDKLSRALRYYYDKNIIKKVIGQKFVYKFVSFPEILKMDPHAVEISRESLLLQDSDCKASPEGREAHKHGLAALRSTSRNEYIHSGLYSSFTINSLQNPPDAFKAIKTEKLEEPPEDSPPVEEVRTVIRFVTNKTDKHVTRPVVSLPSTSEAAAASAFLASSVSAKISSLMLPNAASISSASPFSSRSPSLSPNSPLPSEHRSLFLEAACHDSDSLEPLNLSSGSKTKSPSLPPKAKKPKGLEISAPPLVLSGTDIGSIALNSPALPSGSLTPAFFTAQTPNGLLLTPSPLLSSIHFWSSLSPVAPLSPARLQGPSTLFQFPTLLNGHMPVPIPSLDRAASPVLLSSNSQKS
# In short: as §1
# FEV = biological target: T7, FEV (Homo sapiens, UniProt Q99581 1-238); settings: protein: recombinant; tags: N-terminal GST; dsDNA, one strand shown
# T7 sequence: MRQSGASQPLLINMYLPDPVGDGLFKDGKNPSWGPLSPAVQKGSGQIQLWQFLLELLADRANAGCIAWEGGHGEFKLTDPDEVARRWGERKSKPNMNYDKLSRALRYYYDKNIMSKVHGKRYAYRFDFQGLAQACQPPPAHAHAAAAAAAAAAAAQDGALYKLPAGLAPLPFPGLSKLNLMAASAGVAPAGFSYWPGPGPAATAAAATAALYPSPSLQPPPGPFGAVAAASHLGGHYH
# In short: as §1
# ETV5 = ETV5 (Homo sapiens, UniProt P41161 1-510); settings: protein: recombinant; tags: N-terminal GST; dsDNA, one strand shown
# In short: as §1
# HSF1 = HSF1 (Homo sapiens, UniProt Q00613 1-529); settings: protein: recombinant; tags: N-terminal GST; chain copies: 3; dsDNA, one strand shown
# In short: as §1
# SPIC = biological target: T8, SPIC (Homo sapiens, UniProt Q8N5J4 1-248); settings: protein: recombinant; tags: N-terminal GST; dsDNA, one strand shown
# T8 sequence: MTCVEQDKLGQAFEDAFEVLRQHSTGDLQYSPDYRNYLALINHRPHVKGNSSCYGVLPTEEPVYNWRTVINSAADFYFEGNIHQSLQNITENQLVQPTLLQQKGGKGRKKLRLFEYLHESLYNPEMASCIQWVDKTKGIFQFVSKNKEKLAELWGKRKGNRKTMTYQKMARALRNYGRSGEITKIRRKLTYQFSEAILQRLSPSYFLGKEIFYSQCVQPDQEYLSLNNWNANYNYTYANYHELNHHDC
# In short: as §1
# ELF4 = ELF4 (Homo sapiens, UniProt Q99607 1-663); settings: protein: recombinant; tags: N-terminal GST; dsDNA, one strand shown
# In short: as §1
# ELK4 = biological target: T9, ELK4 (Homo sapiens, UniProt P28324-2 1-405); settings: protein: recombinant; tags: N-terminal GST; dsDNA, one strand shown
# T9 sequence: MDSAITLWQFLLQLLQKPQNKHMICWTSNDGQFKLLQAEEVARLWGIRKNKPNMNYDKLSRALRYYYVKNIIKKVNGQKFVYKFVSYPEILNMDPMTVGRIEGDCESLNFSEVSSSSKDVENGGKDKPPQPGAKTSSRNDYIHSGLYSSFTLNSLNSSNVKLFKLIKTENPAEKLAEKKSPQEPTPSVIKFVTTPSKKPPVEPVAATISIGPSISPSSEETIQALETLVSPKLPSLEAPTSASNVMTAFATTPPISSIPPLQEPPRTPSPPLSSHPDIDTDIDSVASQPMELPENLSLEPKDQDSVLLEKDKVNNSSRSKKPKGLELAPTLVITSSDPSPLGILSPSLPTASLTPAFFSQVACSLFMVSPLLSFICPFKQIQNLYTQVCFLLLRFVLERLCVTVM
# In short: as §1
# ETV2 = biological target: T10, ETV2 (Homo sapiens, UniProt O00321 1-342); settings: protein: recombinant; tags: N-terminal GST; dsDNA, one strand shown
# T10 sequence: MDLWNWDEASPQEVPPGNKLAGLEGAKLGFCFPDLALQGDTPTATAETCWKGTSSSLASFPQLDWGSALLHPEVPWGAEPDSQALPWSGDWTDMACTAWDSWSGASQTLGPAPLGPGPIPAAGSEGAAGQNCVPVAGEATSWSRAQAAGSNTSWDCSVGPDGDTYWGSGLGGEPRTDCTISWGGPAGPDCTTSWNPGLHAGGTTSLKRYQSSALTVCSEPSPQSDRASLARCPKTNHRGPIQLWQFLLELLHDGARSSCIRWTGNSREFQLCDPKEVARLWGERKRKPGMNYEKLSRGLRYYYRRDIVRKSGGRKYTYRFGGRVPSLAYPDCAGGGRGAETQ
# In short: as §1
# ELF3 = biological target: T11, ELF3 (Homo sapiens, UniProt P78545 1-371); settings: protein: recombinant; tags: N-terminal GST; dsDNA, one strand shown
# T11 sequence: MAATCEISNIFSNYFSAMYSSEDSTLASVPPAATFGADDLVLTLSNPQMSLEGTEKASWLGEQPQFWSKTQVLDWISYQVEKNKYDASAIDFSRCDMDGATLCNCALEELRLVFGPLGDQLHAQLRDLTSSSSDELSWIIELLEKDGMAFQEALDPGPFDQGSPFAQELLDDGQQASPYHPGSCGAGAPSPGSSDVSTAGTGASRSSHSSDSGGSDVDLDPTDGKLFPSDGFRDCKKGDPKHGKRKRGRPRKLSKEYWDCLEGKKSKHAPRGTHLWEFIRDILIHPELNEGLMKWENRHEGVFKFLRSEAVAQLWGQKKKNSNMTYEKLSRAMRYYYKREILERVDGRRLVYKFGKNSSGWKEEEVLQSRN
# In short: as §1
# CRX = CRX (Homo sapiens, UniProt O43186 1-299); settings: protein: recombinant; tags: N-terminal GST; dsDNA, one strand shown
# In short: as §1
# ETV1 = ETV1 (Homo sapiens, UniProt P50549 1-477); settings: protein: recombinant; tags: N-terminal GST; dsDNA, one strand shown
# In short: as §1
# ELF1, sequence (P32519 whole entry): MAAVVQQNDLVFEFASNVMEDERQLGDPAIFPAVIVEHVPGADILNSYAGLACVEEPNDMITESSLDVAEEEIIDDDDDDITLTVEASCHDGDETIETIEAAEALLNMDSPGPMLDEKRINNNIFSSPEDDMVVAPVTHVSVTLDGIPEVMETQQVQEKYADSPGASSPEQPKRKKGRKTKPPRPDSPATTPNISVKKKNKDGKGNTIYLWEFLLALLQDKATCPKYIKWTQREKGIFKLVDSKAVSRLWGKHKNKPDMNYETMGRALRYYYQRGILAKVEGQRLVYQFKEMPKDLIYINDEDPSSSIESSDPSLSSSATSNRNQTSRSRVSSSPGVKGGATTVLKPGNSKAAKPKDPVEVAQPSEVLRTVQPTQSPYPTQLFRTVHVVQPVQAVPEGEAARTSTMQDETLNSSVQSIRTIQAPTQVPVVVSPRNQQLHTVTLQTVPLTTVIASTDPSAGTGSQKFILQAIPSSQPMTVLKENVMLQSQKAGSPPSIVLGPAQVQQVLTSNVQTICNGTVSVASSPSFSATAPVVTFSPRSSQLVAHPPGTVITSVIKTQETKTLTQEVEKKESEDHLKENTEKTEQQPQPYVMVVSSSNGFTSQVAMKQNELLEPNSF
# ELF4, sequence (Q99607 whole entry): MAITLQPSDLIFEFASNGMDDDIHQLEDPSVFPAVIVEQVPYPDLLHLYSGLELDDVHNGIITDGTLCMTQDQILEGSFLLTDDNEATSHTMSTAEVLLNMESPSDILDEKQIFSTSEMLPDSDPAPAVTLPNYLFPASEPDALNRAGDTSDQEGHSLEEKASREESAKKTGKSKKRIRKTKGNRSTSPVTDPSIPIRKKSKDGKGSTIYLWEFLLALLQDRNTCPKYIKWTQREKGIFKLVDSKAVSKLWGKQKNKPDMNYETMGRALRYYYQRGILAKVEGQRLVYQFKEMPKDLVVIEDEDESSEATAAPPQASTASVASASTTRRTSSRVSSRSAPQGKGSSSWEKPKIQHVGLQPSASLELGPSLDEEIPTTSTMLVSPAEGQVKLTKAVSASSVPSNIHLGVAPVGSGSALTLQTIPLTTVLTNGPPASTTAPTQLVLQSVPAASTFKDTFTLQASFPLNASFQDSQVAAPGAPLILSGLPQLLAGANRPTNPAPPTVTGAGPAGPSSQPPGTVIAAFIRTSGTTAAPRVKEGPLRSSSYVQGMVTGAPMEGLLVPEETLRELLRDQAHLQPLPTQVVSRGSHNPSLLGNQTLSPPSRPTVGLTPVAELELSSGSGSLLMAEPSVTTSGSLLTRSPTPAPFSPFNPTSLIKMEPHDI
# CRX, sequence (O43186 whole entry): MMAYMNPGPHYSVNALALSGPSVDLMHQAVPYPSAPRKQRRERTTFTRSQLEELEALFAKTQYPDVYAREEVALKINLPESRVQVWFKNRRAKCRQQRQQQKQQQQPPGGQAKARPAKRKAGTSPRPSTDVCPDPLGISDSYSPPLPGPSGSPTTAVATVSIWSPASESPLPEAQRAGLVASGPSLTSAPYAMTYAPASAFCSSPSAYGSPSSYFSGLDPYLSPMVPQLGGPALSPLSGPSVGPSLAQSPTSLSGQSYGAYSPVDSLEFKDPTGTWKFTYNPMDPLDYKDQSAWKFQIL
# ETV5, sequence (P41161 whole entry): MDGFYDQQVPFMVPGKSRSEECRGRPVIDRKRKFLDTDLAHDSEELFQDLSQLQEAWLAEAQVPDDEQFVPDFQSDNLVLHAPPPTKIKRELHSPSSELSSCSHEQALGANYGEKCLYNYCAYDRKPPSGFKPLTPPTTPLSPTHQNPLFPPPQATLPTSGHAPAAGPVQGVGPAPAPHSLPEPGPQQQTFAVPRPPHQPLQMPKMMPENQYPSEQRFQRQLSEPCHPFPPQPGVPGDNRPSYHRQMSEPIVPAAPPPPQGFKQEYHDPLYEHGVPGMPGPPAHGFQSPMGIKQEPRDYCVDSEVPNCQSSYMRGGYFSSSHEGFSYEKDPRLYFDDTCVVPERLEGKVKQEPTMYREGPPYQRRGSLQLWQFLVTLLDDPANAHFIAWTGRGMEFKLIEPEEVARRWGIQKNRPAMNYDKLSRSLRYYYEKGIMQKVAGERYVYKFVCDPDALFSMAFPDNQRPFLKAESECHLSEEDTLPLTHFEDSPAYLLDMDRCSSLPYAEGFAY
# ETV1, sequence (P50549 whole entry): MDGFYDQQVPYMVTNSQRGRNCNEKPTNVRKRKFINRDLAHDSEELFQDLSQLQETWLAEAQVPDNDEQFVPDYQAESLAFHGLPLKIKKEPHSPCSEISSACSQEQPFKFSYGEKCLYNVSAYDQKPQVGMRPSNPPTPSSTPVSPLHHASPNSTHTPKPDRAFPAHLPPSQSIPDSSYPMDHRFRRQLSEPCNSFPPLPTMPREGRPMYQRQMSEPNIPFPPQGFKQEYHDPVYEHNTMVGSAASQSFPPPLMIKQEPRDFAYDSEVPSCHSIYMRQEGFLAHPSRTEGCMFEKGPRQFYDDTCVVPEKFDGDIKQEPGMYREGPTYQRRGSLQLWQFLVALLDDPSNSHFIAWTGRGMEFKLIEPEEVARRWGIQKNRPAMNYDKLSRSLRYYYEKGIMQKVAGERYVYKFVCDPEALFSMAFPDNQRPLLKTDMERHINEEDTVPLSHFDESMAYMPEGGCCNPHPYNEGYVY
# HSF1, sequence (Q00613 whole entry): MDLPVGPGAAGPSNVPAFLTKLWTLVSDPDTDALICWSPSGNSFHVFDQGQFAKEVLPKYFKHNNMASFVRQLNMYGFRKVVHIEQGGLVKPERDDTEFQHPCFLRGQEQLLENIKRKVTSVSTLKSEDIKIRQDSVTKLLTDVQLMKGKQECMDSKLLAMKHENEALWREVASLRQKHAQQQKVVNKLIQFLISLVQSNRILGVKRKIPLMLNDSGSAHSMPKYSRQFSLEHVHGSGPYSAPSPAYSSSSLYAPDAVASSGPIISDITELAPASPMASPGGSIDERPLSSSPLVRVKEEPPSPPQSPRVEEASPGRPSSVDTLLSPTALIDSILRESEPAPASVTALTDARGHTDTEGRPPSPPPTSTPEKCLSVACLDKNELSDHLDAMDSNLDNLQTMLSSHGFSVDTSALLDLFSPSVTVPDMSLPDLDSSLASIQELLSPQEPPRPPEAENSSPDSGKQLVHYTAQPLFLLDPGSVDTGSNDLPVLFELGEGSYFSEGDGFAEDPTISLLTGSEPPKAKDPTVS
# SPIB, sequence (Q01892 whole entry): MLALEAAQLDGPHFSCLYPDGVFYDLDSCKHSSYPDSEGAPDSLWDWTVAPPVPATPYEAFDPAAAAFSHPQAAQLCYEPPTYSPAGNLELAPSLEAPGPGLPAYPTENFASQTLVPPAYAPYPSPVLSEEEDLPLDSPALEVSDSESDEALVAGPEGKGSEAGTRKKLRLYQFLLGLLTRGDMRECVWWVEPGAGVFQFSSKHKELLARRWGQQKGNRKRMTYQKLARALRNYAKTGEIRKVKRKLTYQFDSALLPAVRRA
sequence,measurement,setting,value
AAAACG,binding signal,FLI1,"1.13 fold enrichment (6-mer frequency, TF over GST control)"
same,binding signal,ELK1,"1.19 fold enrichment (6-mer frequency, TF over GST control)"
same,binding signal,GABPA,"1.14 fold enrichment (6-mer frequency, TF over GST control)"
same,binding signal,ERG,"1.21 fold enrichment (6-mer frequency, TF over GST control)"
same,binding signal,ELF1,"1.16 fold enrichment (6-mer frequency, TF over GST control)"
same,binding signal,EHF,"1.17 fold enrichment (6-mer frequency, TF over GST control)"
same,binding signal,SPI1,"1.43 fold enrichment (6-mer frequency, TF over GST control)"
same,binding signal,SPIB,"1.11 fold enrichment (6-mer frequency, TF over GST control)"
same,binding signal,ELK3,"1.14 fold enrichment (6-mer frequency, TF over GST control)"
same,binding signal,FEV,"1.18 fold enrichment (6-mer frequency, TF over GST control)"
same,binding signal,ETV5,"1.29 fold enrichment (6-mer frequency, TF over GST control)"
same,binding signal,HSF1,"1.06 fold enrichment (6-mer frequency, TF over GST control)"
same,binding signal,SPIC,"1.3 fold enrichment (6-mer frequency, TF over GST control)"
same,binding signal,ELF4,"1.22 fold enrichment (6-mer frequency, TF over GST control)"
same,binding signal,ELK4,"1.19 fold enrichment (6-mer frequency, TF over GST control)"
same,binding signal,ETV2,"1.24 fold enrichment (6-mer frequency, TF over GST control)"
same,binding signal,ELF3,"1.16 fold enrichment (6-mer frequency, TF over GST control)"
same,binding signal,CRX,"1.05 fold enrichment (6-mer frequency, TF over GST control)"
same,binding signal,ETV1,"1.21 fold enrichment (6-mer frequency, TF over GST control)"
